From PubChem BioAssay
Vaccinia mCherry = inhibitors of vaccinia virus infection (mCherry reporter signal); Vaccinia virus mCherry reporter infection, fluorescence; Potency, µM (doses to about 36.5 µM), for the others: at the top dose activity change, negative = inhibition, most hits filed as inhibitors; actives 0.63% (n = 310,000); AID 720579; calls by dose curve; tested in A549 cells; also: potency is read from the fitted curve at half-maximal effect; nearly all actives have a fitted effect of over 35% in size
Lassa entry inh = inhibitors of Lassa virus binding or cell entry; actives 1.2% (n = 300,000); Potency, µM (doses to about 37.9 µM), without a hit: top-dose activity change, negative = inhibition, actives largely listed as inhibitors; Lassa virus pseudotype entry inhibition, cell reporter; calls by dose curve; tested in HEK293 cells; also: potency is read from the fitted curve at half-maximal effect; nearly all actives have a fitted effect of over 50% in size
MARV entry inh = blocks Marburg virus binding to or entry into cells. Marburg virus pseudotyped entry inhibition, cell reporter. Potency, µM (titrated, usually from 37.8 µM), without a hit: at the top dose activity change, negative = inhibition, hits mostly inhibitors. actives 1.8% (n = 300,000). AID 540276; calls by dose curve; tested in HEK293 cells; also: potency is read from the fitted curve at half-maximal effect
VACV Venus inh = inhibitors of vaccinia virus (Venus reporter). Vaccinia virus Venus reporter expression, fluorescence. Potency, µM (titrated, usually from 36.5 µM), without a hit: at the highest dose activity change, negative = inhibition, hits mostly inhibitors. actives 0.46% (n = 330,000). AID 720580; calls by dose curve; tested in A549 cells; also: potency is read from the fitted curve at half-maximal effect; nearly all actives have a fitted effect of over 30% in size
HCV inhibitor = HCV inhibition | actives 3.4% (n = 340,000) | Potency, µM (titrated, usually from 41.8 µM), inactives show at the top dose activity change, negative = inhibition, hits mostly inhibitors | Huh7.5.1 HCVcc-Cre infection, luciferase reporter, 44 h; active = well fitted inhibition curve with a large enough effect; inconclusive = small, poorly fitted or top-dose-only effect, or another doubt; inactive = no such curve, though single readings can be large or run the other way; also: potency is read from the fitted curve at half-maximal effect
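Luciferase read-out (15 sec integration) after a 15 min room-temperature substrate step quantifies HCVcc-Cre infection. Cells, 1,000 per well, had compound added 4 h post-plating, then virus at ~0.5 moi, and were cultured 44 h.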
HCMV inh = human cytomegalovirus inhibition. actives 4.5% (n = 410,000). HFF cells, HCMV-luciferase reporter, 72 h; hits give low values. activity change, negative = inhibition, % at 57.5 µM. AID 1259415; in the data active = activity change below about -60%; inconclusive = no clear call, values can overlap the other calls; inactive = above about -39%
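After 16 h attachment at 37C, HFF cells received test compound and HCMV-luciferase (1 PFU/cell); reporter luminescence read 72 h later, data normalized against buffer-only and known inhibitor Salinomycin.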
* marks the source's active call; other numbers are inactive results; i = inactive; ? = inconclusive; . = no result shown; [ ] = dose if it differs, or a comment. A selection: hits, their analogues and other compounds. The true share with any hit is near 7.8%. % is scaled to controls: 0 for no effect and ±100 for the full control effect.

SMILES	Vaccinia mCherry	Lassa entry inh	MARV entry inh	VACV Venus inh	HCV inhibitor	HCMV inh
C=CC[C@@H]1C=C[C@H](ON=C(C)CCN2CCCc3nc(C)c(C)cc32)[C@H](CO)O1	.	.	23%[14.2 µM]	.	.	.
O=C(Nc1nc(-c2ccccn2)cs1)c1ccco1	2.5µM*	?	?	?	?	-13
COc1ccc(CC(=O)NCc2nc3cccnc3n2Cc2ccc(F)cc2)cc1OC	-21%	-1%[46.1 µM]	.	-16%	.	-31
CC1(C)Cc2c(sc(NC(=O)C(=O)N3CCCC3)c2C(=O)O)CO1	.	.	.	.	12%	-24
CCOC(=O)c1c(C)[nH]c(C)c1S(=O)(=O)N1CCCC(C(=O)Nc2cc(C)ccc2C)C1 (centres undefined)	2%	1%[46.1 µM]	.	4%	.	-2
CCc1ccc(C(c2ccccc2)c2c(C)[nH]c3ccccc23)s1 (centres undefined)	-13%	4%[46.1 µM]	.	-13%	.	-62*
Cc1cc(NC2CCCC2)n2ncc(-c3ccccc3)c2n1	3%	?	?	-6%	?	-90*
O=C(c1ccco1)C(O)c1ccco1 (centres undefined)	i	.	.	-6%	-3%	-62*
COc1ccc(C(=O)Nc2nc(-c3ccc(Br)cc3)ns2)cc1	-17%	?	4%[46.1 µM]	-19%	.	?
CCCn1nc(NC(=O)CC(C)C)c2cc3cccc(C)c3nc21	-8%	3%	-1%[46.1 µM]	-10%	-6%	20
Cc1ccc2ncnc(Nc3cccc(C(=O)O)c3)c2c1	-3%	-4%	13%[46.1 µM]	2%	-2%	-3
CCc1c(C)nc2ncnn2c1N1CCC(C(=O)N2CCN(c3ccccc3)CC2)CC1	.	.	-2%	.	.	.
CCc1ccc(/C=N/NC(=O)c2cc(C3CC3)nc3ccc(Br)cc23)s1	?	?	?	?	22µM*	-63*
COCCn1c(C)cc(C(=O)CSc2nc3ccccc3c(=O)[nH]2)c1C	.	?	?	.	8.9µM*	15
CCOc1ccccc1C(=O)NCc1ccc2c(c1)CCN2C(=O)c1ccccc1	?	?	.	-24%	.	-78*
Cc1ccc2nc(-c3ccc(SCC(=O)Nc4nnc(C)s4)nc3)[nH]c2c1	?	?	?	11µM*	1%	27
O=C(c1ccc(Br)cc1)N(Cc1ccco1)c1ccccn1	-16%	-6%[46.1 µM]	-10%[46.1 µM]	-6%	.	2
O=C(Nc1nonc1-c1ccc(Cl)cc1)c1ccccc1F	-16%	10%[46.1 µM]	?	-18%	.	-68*
CCC1NC(=O)c2cc3ccccc3cc2-n2c1nc1cc(C)cc(C)c1c2=O (centres undefined)	-5%	.	.	-23%	.	-10
Cc1cnnc2ccccc12	i	.	.	-5%	.	.
COc1ccc(-n2nc(C#N)c(Cl)cc2=O)cc1	11µM*	?	3.2µM*	10µM*	?	-101*
Cc1ccc(S(=O)(=O)CCC(=O)N(CCCN2CCOCC2)c2nc3ccccc3s2)cc1	14µM*	?	?	?	-13%	33
COc1ccc(OC)c(CNC(=O)NCc2noc3ccc(C)cc23)c1	-2%	14%[46.1 µM]	.	4%	.	14
CC(=O)c1ccc(N2CCN(c3ccc(C(N)=O)cc3[N+](=O)[O-])CC2)cc1	-23%	.	.	-25%	-9%	?
COn1c(=O)c(-c2cccs2)[n+]([O-])c2ccccc21	-24%	0%	?	-20%	?	3
SMILES	Vaccinia mCherry	Lassa entry inh	MARV entry inh	VACV Venus inh	HCV inhibitor	HCMV inh
CCCOc1ccc(/C=C/C(=O)NC2CCCCC2)cc1OC	-21%	4%	17%	-14%	?	-8
Cc1cc(C)c(NC(=O)CS(=O)CC(=O)Nc2ccc(-n3cnnn3)c(C)c2)c(C)c1 (centres undefined)	-6%	?	?	-13%	2%	-69*
Cc1ccc(Nc2cc(C)nc3ccccc23)c(C)c1	i	-9%	10µM*	-23%	32µM*	?
Nc1nnc(SCC(=O)NNC(=O)c2ccc(Cl)cc2)s1	.	.	.	.	19%	-73*
CCCCC[C@H](O)/C=C/[C@H]1C(=O)C=C[C@@H]1C/C=C\CCCC(=O)O	i[3.33 µM]	.	.	-7%[3.33 µM]	.	.
Cc1ccc2cc(CN(C(=O)c3ccc4c(c3)OCO4)C3CC3)c(N(C)C)nc2c1	-8%	.	.	13%	.	.
CCOc1ccc(CC(=O)NCCc2csc(-c3ccc(C(F)(F)F)cc3)n2)cc1	-17%	10%[46.1 µM]	.	-2%	.	-10
CC1=C(C(N)=O)C(c2cccc(F)c2)n2nc(SCc3ccccc3)nc2N1 (centres undefined)	-7%	-10%[46.1 µM]	.	-16%	.	-1
Cc1ccc(CS(=O)(=O)c2ncc(Cl)c(C(=O)Nc3nnc(C(C)C)s3)n2)cc1	10%[7.34 µM]	?	?	-9%	?	-98*
CC(C)N1C(=O)S/C(=C/c2ccc3c(c2)n(C)c(=O)n3C)C1=O	.	0%	?	.	?	56
Cc1cccc(NC(=O)c2ccc(Cl)c(S(=O)(=O)N3CCCC3)c2)n1	-25%	2%	?	-20%	-34%	-18
O=C(O)c1ccc(-n2c(/C=C\c3ccc(O)cc3)nc3ccccc3c2=O)cc1	-5%	-14%[46.1 µM]	.	-6%	.	-14
CCOC(=O)c1cn(CC2CC2)c2cc(F)c(F)cc2c1=O	-5%	-3%	20%[46.1 µM]	-15%	14µM*	-25
CC(=O)c1cc2ccc(O)cc2oc1=O	.	.	.	.	16%	-33
CN1CCC(OC(=O)c2ccc(Br)cc2)CC1	.	3%	1%	.	-23%	11
Cc1ccc(Cn2ccc(NC(=O)c3cc4nc(-c5ccco5)cc(C(F)(F)F)n4n3)n2)cc1	.	4%	2%	.	-18%	15
CCCn1c(SCC(=O)N2CCN(S(=O)(=O)c3ccc(Cl)cc3)CC2)n[nH]c1=O	-27%	-6%	-8%[46.1 µM]	-16%	-11%	-14
O=C(Nc1ccc(Br)cc1)c1cc(-c2ccc3c(c2)OCO3)on1	-9%	6%	13%[46.1 µM]	-8%	10%	-60*
CCOC(=O)CN1C(=O)CC(C[C@@H](O)C2C[C@@H](C)C[C@H](C)C2=O)CC1=O (some centres undefined)	i	.	.	-8%[60.7 µM]	.	.
